Only some compounds are listed: those with a hit (about 4.5% of all), similar ones and a draw of the others.
hcDAF-12 act: H. contortus DAF-12 nuclear receptor activators, primary screen, cell-based, luminescence, HEK293, lit1-tk-luc reporter; HEK293 hcDAF-12 lit1-tk-luc reporter; 0% DMSO, 100% Δ7-dafachronic acid; activation, % at 6.8 µM; 370,000 compounds, 1.4% hits; AID 652067, 2013;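 active = activation above the mean of all tested compounds plus 3 SD, cut at about 5.5% in these data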
DAX1 inh-1: DAX1 (NR0B1) inhibitors on StAR promoter, primary screen, cell-based, luminescence, SF-1 (NR5A1), full-length DAX-1. HEK293T StAR-luciferase reporter, SF-1/DAX-1 repression relief. AID 652010, 2013. 370,000 compounds, 1.1% hits. inhibition, % at 6.8 µM;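 active = inhibition above the mean over all tested compounds plus 3 SD, cut at about 3.6% in these data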;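 also: higher inhibition means more luminescence from relief of DAX-1 repression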
DAX1 inh-2: DAX1 (NR0B1) inhibitors, primary screen, cell-based, HEK293, Gal4-DAX1, luciferase luminescence; 340,000 compounds, 0.99% hits; inhibition, % at 6.75 µM; Nuclear receptor subfamily 0 group B member 1 (Homo sapiens), P51843; HEK293 Gal4-DAX1 luciferase reporter;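 active = inhibition above the mean over all tested compounds plus 3 SD, cut at about 4.2% in these data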;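 also: inhibition shows as a rise in luminescence from relieved DAX1 repression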
Target sequence (P51843 207-470 limits assumed): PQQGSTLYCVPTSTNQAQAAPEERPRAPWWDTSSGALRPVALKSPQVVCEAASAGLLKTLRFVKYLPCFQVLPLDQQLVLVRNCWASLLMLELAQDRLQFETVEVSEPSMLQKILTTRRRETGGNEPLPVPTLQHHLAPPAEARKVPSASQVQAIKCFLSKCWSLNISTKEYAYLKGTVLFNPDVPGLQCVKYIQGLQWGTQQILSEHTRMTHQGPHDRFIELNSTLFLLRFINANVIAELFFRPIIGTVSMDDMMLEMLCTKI
hgDAF-12 ag: H. glycines DAF-12 receptor agonists, primary screen, cell-based, luminescence, HEK293, GAL4 fusion, UAS-luciferase; 370,000 compounds, 1.8% hits; activation, % at 6.8 µM; AID 687014, 2013; HEK293 GAL4-hgDAF12 UAS-luciferase reporter, agonist luminescence; normalized to butyrate control;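 active = activation above a cutoff set at the mean of all screened compounds plus 3 SD, cut at about 10% in these data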
ssDAF12 agonist: S. stercoralis DAF-12 nuclear receptor activators, primary screen, cell-based, luminescence, HEK293, GRIP1 co-expression, lit1-tk-luc; Nuclear hormone receptor DAF-12 (Strongyloides stercoralis); HEK293 ssDAF-12/GRIP1 lit1-tk-luc reporter; % of 3 µM dafachronic acid response; activation, % at 6.8 µM; 370,000 compounds, 1% hits; AID 652126, 2013;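 active = activation above the mean over all tested compounds plus 3 SD, cut at about 0.9% in these data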
FXN GAA850 act: FXN promoter activators, primary screen, cell-based, luciferase luminescence, HEK293 lucGAA850. HEK293 lucGAA850 FXN promoter luciferase reporter, 24 h; percent of 10 µM SAHA response. activation, % at 6 µM. 360,000 compounds, 0.56% hits;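 active = activation above the average of all compounds screened plus 3 SD, cutoff fixed separately per campaign, cut at about 7.5% in these data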
Numbers stand for hits; – = inactive; · = no result shown.

SMILES	hcDAF-12 act	DAX1 inh-1	DAX1 inh-2	hgDAF-12 ag	ssDAF12 agonist	FXN GAA850 act
O=C(NCCc1cccs1)C1CC(c2ccc([N+](=O)[O-])cc2)=NO1 (stereo not drawn)	5.8	–	–	–	–	–
CCCCNS(=O)(=O)CC1NCCc2ccccc21 (stereo not drawn)	–	–	·	–	–	·
Cc1ccccc1-c1nnc(SCC(=O)N2CCCC2)o1	–	–	–	11	–	–
Cc1ccc(OCC(=O)c2cc(C)n(C3CC3)c2C)c([N+](=O)[O-])n1	–	–	–	–	–	–
CCc1ccc2nc(NC(=O)c3ccc(N4C(=O)CCC4=O)cc3)sc2c1	–	–	4.4	–	–	–
C#CCNC(=O)CSCc1nc(-c2ccc(OCC)cc2)oc1C	–	·	·	–	–	·
CN(C)c1ccc(/C=C(/NC(=O)c2ccccc2)C(=O)N/N=C/c2ccc([N+](=O)[O-])c(O)c2)cc1	–	–	–	11.7	–	–
COc1ccccc1NC(=O)c1ccc2nc(C)sc2c1	–	–	–	–	–	–
COC(=O)[C@]12C[C@H](CC(=O)NCc3ccc(C)o3)C(=O)N(Cc3ccccc3)C1=C[C@H](C(C)(C)C)O[C@@H]2C	–	–	·	–	–	·
CC(C)Oc1ccccc1/C=N/Nc1ccccc1[N+](=O)[O-]	–	–	–	–	–	–
O=C1CCCC2=C1C1(CCCCC1)N=C(Nc1nc3ccccc3o1)N2	–	–	–	–	–	–
Cc1ccc(SCC(=O)NCCN2C(=O)CSC2=O)cc1C	–	–	–	–	–	–
Clc1ccc2nc(-c3ccco3)c(Cc3ccsc3)n2c1	–	–	·	–	–	·
Cc1ccc(C(=O)NCCSC(C)(C)C)cc1	–	4.0	–	10.8	–	–
COc1cccc(-c2nnn(CC(C)=O)n2)c1	–	–	–	11	–	–
Cc1nc(SCC(=O)Nc2cccc(S(=O)(=O)N3CCOCC3)c2)nc(C)c1C	–	–	–	–	–	–
COc1ccc2c(C(=O)CN3CCN(c4ccccc4)CC3)c[nH]c2c1	–	–	–	–	–	–
CCC(C)N(C(=O)c1oc(=O)c2ccccc2c1-c1ccc(C)cc1)C(C)CC (stereo not drawn)	–	–	·	–	–	·
COc1ccc(CN(C(=O)c2ccco2)c2ccccc2)cc1	5.9	–	–	–	–	–
CCNS(=O)(=O)c1ccc2c(c1)NCC2	–	–	–	–	1.7	–
Cc1cccc(C2Nc3cccc4cccc(c34)N2)c1	5.7	–	–	–	1.2	–
COC(=O)[C@]12C[C@H](CC(=O)NCc3cccs3)C(=O)N(Cc3ccco3)C1=C[C@H](COCc1ccccc1)O[C@@H]2C	–	–	·	–	–	·
CN(C)c1ccc(-c2nc3ccccc3n2C)cc1	–	4.0	–	–	–	–
O=C(Nc1ccc(F)c(F)c1)NC1CCCCC1	–	–	–	–	–	–
O=S1(=O)CC2c3ccc(F)cc3CN2CN1Cc1ccc(F)cc1 (stereo not drawn)	–	–	·	–	–	·
SMILES	hcDAF-12 act	DAX1 inh-1	DAX1 inh-2	hgDAF-12 ag	ssDAF12 agonist	FXN GAA850 act
O=C(N/N=C/c1ccc(O)c(O)c1)N/N=C/c1ccc(O)c(O)c1	7.3	–	–	–	–	–
COc1ccccc1-c1nnc(-c2ccc(N3CCOCC3)cc2)o1	–	–	–	–	–	–
O=C1NC[C@@H](CCCCN2CCN(CCc3ccc(O)cc3)C(=O)C2=O)N(CCc2ccc(O)cc2)C1=O	–	–	·	–	–	·
CCCCCCCCCC1NC(C(=O)O)Cc2c1[nH]c1ccccc21 (stereo not drawn)	–	–	–	–	–	–
CCS(=O)(=O)N1Cc2ccccc2CC1C(=O)Nc1ccc(F)cc1 (stereo not drawn)	–	–	–	–	–	–
Cc1nn(-c2ccccc2)c(N)c1N=Nc1cccnc1	–	–	–	12	–	–
COc1cccc(/C=N/NC(=O)CCNc2n[nH]c(=O)[nH]c2=O)c1OC	–	–	–	–	1.5	–
CCCCCCCCNC(=O)C1CSCCS(=O)(=O)N1Cc1ccc(OC)cc1 (stereo not drawn)	–	–	·	–	–	·
CC1CCN(S(=O)(=O)c2ccc(C(=O)Nc3ccccn3)cc2)CC1	–	–	–	–	–	–
COc1ccc(/C=N\Nc2ncc(F)c(N3CCOCC3)n2)cc1OC	–	–	–	–	–	–
CC1CC(C)CN(CCCNC(=O)CN2C(=O)CSc3ccc(S(=O)(=O)N4CCCCC4)cc32)C1 (stereo not drawn)	–	3.6	–	–	–	–
CSc1ccccc1NC(=O)COc1ccccc1C	–	–	–	–	1.5	–
COc1ccc(NC(=O)OCCN2CCCC23CCC(c2ccccc2)CC3)cc1 (stereo not drawn)	–	·	·	–	–	·
CCOc1cc(/C=C2/SC(=S)N(CC(=O)O)C2=O)ccc1OC(=O)c1cccs1	–	–	5.2	–	–	–
CCC(=O)Oc1ccc(C(=O)Nc2cccc(C(=O)NCC(C)C)c2)cc1	–	–	4.7	–	–	–
CN(C)c1ccc(C(O)Cc2nc3ccccc3n2C)cc1 (stereo not drawn)	5.6	–	–	–	–	–
O=C(COc1ncnc2ccccc12)c1ccc2c(c1)OCCO2	–	–	–	11	–	–
Cc1cccc(C)c1NC(=O)C1CCCN1S(=O)(=O)c1cccc2cccnc12 (stereo not drawn)	–	–	·	–	–	·
CN(C)c1ccc(-c2nn3c(-c4ccco4)nnc3s2)cc1	–	–	·	–	–	·
CC(=O)Nc1ccccc1OCC(=O)NC(C)c1ccccc1 (stereo not drawn)	–	–	–	–	1.0	–
O=C(Cn1cnc2ccccc2c1=O)c1ccc(Br)cc1	–	–	–	12	–	–
CC(=O)c1cccc(NC(=S)NC(=O)c2cccc(Cl)c2)c1	–	–	–	–	–	–
CC1=[N+](CC(=O)c2ccccc2)CCn2cccc21	–	–	·	–	1.0	–
CCOc1ccc(-n2c(SCC(=O)Nc3ccc4c(c3)OCCO4)nnc2-c2ccncc2)cc1	–	–	·	–	–	·
